The nature of experiment [1]: qHTS assay to identify small molecule antagonists of the glucocorticoid receptor (GR) signaling pathway - cell viability counter screen (AID 720693). Note: nearly all actives have a fitted effect of over 55% in size.
Experiment [2] in a line: qHTS assay for identifying genotoxic compounds that show differential cytotoxicity against isogenic chicken DT40 cell lines with known DNA damage response pathways - wild type cell line (AID 743012). Note: nearly all actives have a fitted effect of over 60% in size. Note: potency is the fitted concentration of half-maximal effect. The method in brief: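 Viability of DNA repair-proficient chicken DT40 cells was assessed by CellTiter-Glo luminescence following 40 h compound exposure at 37 C/5% CO2.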
A short description of experiment [3]: qHTS assay for identifying genotoxic compounds that show differential cytotoxicity against isogenic chicken DT40 cell lines with known DNA damage response pathways - Rev3 mutant cell line (AID 743014). Note: nearly all actives have a fitted effect of over 55% in size. Note: potency is the fitted concentration of half-maximal effect.
Experiment [4] is described as follows: qHTS assay for identifying genotoxic compounds that show differential cytotoxicity against isogenic chicken DT40 cell lines with known DNA damage response pathways - Rad54/Ku70 mutant cell line (AID 743015). Note: nearly all actives have a fitted effect of over 60% in size. Note: potency is the fitted concentration of half-maximal effect.
Experiment [5] in a line: qHTS assay to identify small molecule antagonists of the thyroid receptor (TR) signaling pathway - cell viability counter screen (AID 743064). Note: nearly all actives have a fitted effect of over 50% in size. Note: potency is the fitted concentration of half-maximal effect. Summed up:
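Viability of T3-stimulated (1 nM final) GH3.TRE-Luc cells is measured by CellTiter-Fluor fluorescence after 23.5 h compound exposure at 37 °C plus 30 min reagent incubation.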

Experiment [6] is described as follows: qHTS assay to identify small molecule antagonists of the thyroid receptor (TR) signaling pathway (AID 743065). Note: nearly all actives have a fitted effect of over 55% in size. Note: potency is the fitted concentration of half-maximal effect. Summed up:
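GH3.TRE-Luc rat pituitary cells carrying two TR response elements driving luciferase were plated for 4 h, given compound plus 1 nM T3 (final), and incubated 23.5 h at 37 C. ONE-Glo luminescence measured reporter inhibition; CellTiter-Fluor fluorescence tracked cytotoxicity.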

Experiment [7] concerns thyroid hormone receptor (rat, GH3 cells). The experiment can be described thus: qHTS assay to identify small molecule agonists of the thyroid receptor (TR) signaling pathway (AID 743066; calls by dose curve).
Experiment [8] has as its target Estrogen receptor (Homo sapiens) (UniProt P03372). The experiment can be described thus: qHTS assay to identify small molecule antagonists of the estrogen receptor alpha (ER-alpha) signaling pathway (AID 743069; active = well fitted curve in the direction sought with a large enough effect in the signal ratio in the repeat runs, not every such curve was filed as active; inconclusive = weak or mixed curves, or effect the other way; inactive = no such curve, though single readings can be large or run the other way; the % refers to the signal ratio). Summed up:
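A 17beta-estradiol challenge was applied right after compound transfer to ER-alpha-UAS-bla HEK293 cells previously kept in charcoal-stripped serum. Plates stood 18 hr at 37C and 5% CO2; fluorescence was read following 2 hr FRET substrate loading at room temperature.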

The target is the same in experiment [9]. As to the kind of experiment: qHTS assay to identify small molecule agonists of the estrogen receptor alpha (ER-alpha) signaling pathway (AID 743075; calls by dose curve;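 note: HEK293 GripTite cells with ER-alpha and UAS-driven beta-lactamase reporter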; note: potency is the fitted concentration of half-maximal effect).
Experiment [10] is described as follows: qHTS assay to identify small molecule antagonists of the estrogen receptor alpha (ER-alpha) signaling pathway using the BG1 cell line - cell viability counter screen (AID 743081).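 Note: compound given together with 17beta-estradiol as the ER stimulus; series mostly up to about 70 µM; nearly all actives have a fitted effect of over 45% in size.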
Another experiment has as its target Aromatase (Homo sapiens) (UniProt P11511). The experiment can be described thus: qHTS assay to identify aromatase inhibitors (AID 743083). Note: nearly all actives have a fitted effect of over 55% in size. Note: potency is the fitted concentration of half-maximal effect.
Experiment [11] is described as follows: qHTS assay to identify small molecule antagonists of the androgen receptor (AR) signaling pathway - cell viability counter screen (AID 743033; note: nearly all actives have a fitted effect of over 45% in size).
Experiment [12] can be described thus: qHTS assay to identify small molecule antagonists of the estrogen receptor alpha (ER-alpha) signaling pathway - cell viability counter screen (AID 743074; calls by dose curve;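 note: HEK293 cells carrying ER-alpha-UAS-bla reporter stimulated with 17beta-estradiol; nearly all actives have a fitted effect of over 45% in size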).
For experiment [13], the target named is Estrogen receptor (Homo sapiens) (UniProt P03372). The experiment can be described thus: qHTS assay to identify small molecule agonists of the estrogen receptor alpha (ER-alpha) signaling pathway using the BG1 cell line (AID 743079). Note: nearly all actives have a fitted effect of over 20% in size. Note: potency is the fitted concentration of half-maximal effect.
Experiment [14] can be described thus: qHTS assay to identify small molecule antagonists of the estrogen receptor alpha (ER-alpha) signaling pathway using the BG1 cell line (AID 743080; calls by dose curve;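 note: BG1 cells stimulated with 17beta-estradiol alongside compound; series mostly up to about 70 µM; nearly all actives have a fitted effect of over 25% in size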). Summed up:
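Luminescence from a 4×ERE-luciferase reporter in BG1-Luc-4E2 cells served as read-out. Cells, pre-cultured 5 days in stripped-serum phenol-red-free medium, were exposed to compound with 17beta-estradiol co-stimulation for 21.5 h at 37 C.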

A short description of experiment [15]: qHTS assay to identify small molecule antagonists of the androgen receptor (AR) signaling pathway using the MDA cell line - cell viability counter screen (AID 743041; note: nearly all actives have a fitted effect of over 45% in size). Summed up: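 In this qHTS counter assay, fluorescence intensity after CellTiter-Fluor addition indicated viability of MDA-kb2 AR-luc cells given compounds and R1881 for 16 h at 37C.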

Where “and” joins values, the source holds several entries; their conditions need not be identical. Equal values may be shown once. Calls of active or inactive are those of the source. Unless noted, calls come from the whole dose curve; as a rule, active = well fitted curve in the direction sought with a large enough effect in the repeat runs; inconclusive = weak or mixed curves; inactive = no such curve, though single readings can be large; an effect the other way counts as inactive or inconclusive.

Chain of Aromatase (Homo sapiens) (P11511 whole entry, looked up): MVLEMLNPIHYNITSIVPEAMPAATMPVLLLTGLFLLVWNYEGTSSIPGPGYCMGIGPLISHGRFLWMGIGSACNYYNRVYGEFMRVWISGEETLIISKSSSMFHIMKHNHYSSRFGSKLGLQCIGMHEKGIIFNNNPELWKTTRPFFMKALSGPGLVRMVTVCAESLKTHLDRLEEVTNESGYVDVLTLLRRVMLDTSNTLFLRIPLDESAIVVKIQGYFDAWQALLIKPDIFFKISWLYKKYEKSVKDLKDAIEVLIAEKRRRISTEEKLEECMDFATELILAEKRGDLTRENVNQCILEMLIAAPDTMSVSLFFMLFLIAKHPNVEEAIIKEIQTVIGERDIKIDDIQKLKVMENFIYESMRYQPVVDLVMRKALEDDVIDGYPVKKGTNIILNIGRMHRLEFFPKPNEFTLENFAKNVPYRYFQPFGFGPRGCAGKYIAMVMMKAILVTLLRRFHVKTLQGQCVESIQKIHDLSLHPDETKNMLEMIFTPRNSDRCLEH
Chain of Estrogen receptor (Homo sapiens) (P03372 whole entry, looked up): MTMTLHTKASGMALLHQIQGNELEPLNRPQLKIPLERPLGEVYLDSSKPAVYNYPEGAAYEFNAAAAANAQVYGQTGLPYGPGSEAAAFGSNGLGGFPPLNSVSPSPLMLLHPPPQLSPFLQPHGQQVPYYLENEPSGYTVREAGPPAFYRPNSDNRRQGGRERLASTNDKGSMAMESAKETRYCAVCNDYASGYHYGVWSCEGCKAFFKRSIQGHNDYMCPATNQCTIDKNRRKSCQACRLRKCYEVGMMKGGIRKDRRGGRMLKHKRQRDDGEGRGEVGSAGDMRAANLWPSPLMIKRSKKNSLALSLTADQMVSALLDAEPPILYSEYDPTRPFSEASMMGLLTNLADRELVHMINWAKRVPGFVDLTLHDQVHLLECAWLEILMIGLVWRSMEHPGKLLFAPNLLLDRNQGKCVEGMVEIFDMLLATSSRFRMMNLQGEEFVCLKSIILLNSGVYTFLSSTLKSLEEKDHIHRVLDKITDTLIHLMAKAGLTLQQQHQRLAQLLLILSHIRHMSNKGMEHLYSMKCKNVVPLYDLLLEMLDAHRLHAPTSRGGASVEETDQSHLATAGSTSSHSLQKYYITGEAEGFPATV

On to `Cc1cc(-c2ccc(N=Nc3ccc4c(S(=O)(=O)O)cc(S(=O)(=O)O)c(N)c4c3O)c(C)c2)ccc1N=Nc1ccc2c(S(=O)(=O)O)cc(S(=O)(=O)O)c(N)c2c1O`, for which the Potency entry in experiment [1], in experiment [5], in experiment [7], in [8], in experiment [9] and in [10] was “inactive” throughout. Further, the Potency is 23.7 µM (active) in experiment [2]; 23.7 µM (active) in [3]; 11.9 µM (active) and 23.7 µM (active) in experiment [4]; 23.7 µM (active) in [6]; 26.6 µM (active) with Aromatase (Homo sapiens).
As to `CN1[C@@H](CC(=O)c2ccccc2)CCC[C@H]1C[C@H](O)c1ccccc1`, the Potency entry in experiment [1], in experiment [3], in experiment [11], in experiment [7], in experiment [8] and in experiment [12] was “inactive” each time. Moreover, the Potency result (in experiment [9]; in [13]; in experiment [14]; in the experiment with Aromatase (Homo sapiens)) was “inactive” in each case. In addition, the Potency in experiment [2] was 26.6 µM (active).
With `COc1cc([C@@H]2c3cc4c(cc3[C@@H](O[C@@H]3O[C@@H]5CO[C@@H](C)O[C@H]5[C@H](O)[C@H]3O)[C@H]3COC(=O)[C@H]23)OCO4)cc(OC)c1O`, the Potency entry (in experiment [1]; in [15]; in experiment [7]; in experiment [12]; in experiment [10]; with Aromatase (Homo sapiens)) was “inactive” in each case. Further, the Potency in experiment [2] was 531 nM (active) and 340 nM (active); in [3] it was 473 nM (active) and 107 nM (active); in experiment [4], 53.1 nM (active) and 15.2 nM (active); in experiment [5], 4.28 µM (active); in experiment [6], 9.44 µM (active) and 3.4 µM (active).
As to `CCCCCCCCCCCCCCCCCCOCC(COP(=O)([O-])OCC[N+](C)(C)C)OC` (stereo unspecified), the Potency entry in experiment [1], in [2], in [3], in [11], in [15] and in experiment [7] was “inactive” each time. Moreover, the Potency result in experiment [8], in experiment [12], in experiment [9], in [13], in experiment [14] and in [10] was “inactive” in each case. In addition, in the experiment with Aromatase (Homo sapiens), the Potency result was “inactive”.
Turning to `NC(N)=NCCCCN=C(N)N`, the Potency entry in experiment [1], in [2], in experiment [3], in experiment [4], in [15] and in experiment [6] was “inactive” in each case. The Potency entry (in [7]; in experiment [12]; in experiment [14]; with Aromatase (Homo sapiens)) was “inactive” in each case. In addition, the Potency in experiment [9] was 5.35 µM [inconclusive] (active); in experiment [13], 0.473 µM (active).
`Oc1ccc(Cl)cc1C1CCCC1`: the Potency entry in [1], in experiment [15], in experiment [7], in [12], in experiment [9] and in experiment [14] was “inactive” throughout. Besides, the Potency entry in experiment [10] is “inactive”. Moreover, the Potency in experiment [2] is 48.6 µM (active); in experiment [3] it was 15.4 µM (active); in experiment [4], 27.3 µM (active).
Regarding `CN=C(N)NCCC[C@H](N)C(=O)O`, the Potency entry in [1], in experiment [2], in experiment [3], in experiment [4], in experiment [15] and in [5] was “inactive” each time. Moreover, the Potency entry (in [12]; in [10]; with Aromatase (Homo sapiens)) was “inactive” in each case.
Turning to `COc1c(Br)cc(Br)c(C)c1Br`, the Potency result in [1], in experiment [2], in experiment [3], in experiment [4], in experiment [15] and in experiment [5] was “inactive” throughout. Besides, the Potency entry in experiment [6], in [7], in experiment [12] and in experiment [10] was “inactive” each time.
On to `C/C(=C\C(=O)OCCCCCCCCC(=O)O)C[C@@H]1OC[C@H](C[C@@H]2O[C@H]2[C@@H](C)[C@H](C)O)[C@@H](O)[C@H]1O`, for which the Potency entry in experiment [1], in experiment [15], in [6], in experiment [7], in experiment [8] and in experiment [12] was “inactive” in each case. Besides, the Potency entry (in experiment [9]; in [13]; in experiment [14]; in [10]; with Aromatase (Homo sapiens)) was “inactive” in each case. Besides, the Potency in experiment [2] is 1.5 µM (active); in [3], 1.5 µM (active); in experiment [4] it was 2.37 µM (active).
Take `CCc1cn([C@H]2C[C@H](O)[C@@H](CO)O2)c(=O)[nH]c1=O`: the Potency result in experiment [1], in [2], in experiment [3], in [4], in experiment [15] and in experiment [6] was “inactive” in each case. Besides, the Potency entry (in [7]; in [12]; in experiment [10]; in the experiment with Aromatase (Homo sapiens)) was “inactive” each time.
`NCCCC(=O)O`: the Potency result in experiment [1], in experiment [2], in experiment [4], in experiment [11], in experiment [15] and in [5] was “inactive” each time. The Potency result in [6], in [7], in experiment [8], in experiment [12], in [9] and in experiment [13] was “inactive” each time. Further, the Potency result (in experiment [14]; in experiment [10]; with Aromatase (Homo sapiens)) was “inactive” in each case.

The record behind these values is PubChem BioAssay (Tox21).
